# Rows were chosen to be rich in hits. Some 3.8% of all compounds tested hit in one or more screens of this group.
# TGFb SMAD3 inh: TGF-b pathway inhibition; 410,000 tested, 1.2% active; HepG2 CAGA-GFP TGF-b/SMAD3 reporter, GFP fluorescence, 18 h; TGF-beta stimulated, 500 pg/mL final; AID 588855; Potency, µM (highest dose often 46.1 µM), usual class: inhibitors; also: nearly all actives have a fitted effect of over 65% in size
#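 Per well, imaged GFP fluorescence of HEPG2 CAGA-GFP cells gives the signal; cells get compound, then TGF-beta (500 pg/mL final), 18 h at 37 degrees C; %Activity versus -TGF-beta and +DMSO controls.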
# HT1080 IDH1KD tx: toxicity to HT-1080 IDH1 knockdown cells (counter line) | HT-1080 IDH1 knockdown viability, ATP luminescence, 48 h | Potency, µM (top dose mostly 46.1 µM), hits mostly cytotoxic | 360,000 tested, 2% active | AID 686971
#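 CellTiter-Glo luminescence after 48 h compound exposure at 37 degrees C of IDH1-knockdown HT-1080 cells in 5% FBS RPMI. %Activity scaled between DMSO wells and cell-free media wells, with curves fitted and assigned curve classes.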
# ATXN viability: viability counter-screen for ATXN expression inhibitors. Potency, µM (titrated, usually from 56.7 µM), actives largely listed as cytotoxic. AID 651635. S2 cells (HEK-293 line with an ATXN2-luciferase reporter) viability, CellTiter-Fluor protease fluorescence, 24 h. 400,000 tested, 0.49% active; also: nearly all actives have a fitted effect of over 40% in size
# HepG2 tox: kills HepG2 cells in TGF-b inhibitor counter-screen | HepG2 CAGA-GFP viability, ATP luminescence, 18 h | Potency, µM (titrated, usually from 46.1 µM), hits mostly cytotoxic | 410,000 tested, 0.76% active
#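 CellTiter-Glo luminescence gave cytotoxicity after 18 hours at 37 degrees C. The cells were HepG2 CAGA-GFP in 1% FBS DMEM, stimulated with 500 pg/mL TGF-beta after compound addition. %Activity was normalised to no-cell wells (complete cell-killing) and DMSO (no toxicity), and curves were fitted and classified.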
# HT1080-NT tox: kills 2HG-producing HT-1080-NT fibrosarcoma cells; HT-1080-NT fibrosarcoma viability, CellTiter-Glo ATP luminescence, 48 h; Potency, µM (titrated, usually from 46.1 µM), hits mostly cytotoxic; 360,000 tested, 1.6% active;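 also: NT is the 2HG producing partner of a matched IDH1 knockdown line; nearly all actives have a fitted effect of over 55% in size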
#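 Viability by CellTiter-Glo luminescence after 48 h compound exposure at 37C of HT-1080-NT cells (750/well, RPMI, 5% FBS). % activity scaled between DMSO wells and medium-only wells, then curve-fitted and categorized by curve class.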
# ATXN2 expr inh: ATXN2 expression inhibition; HEK-293 ATXN2-luciferase reporter, luminescence, 24 h; Potency, µM (doses to about 57 µM), most hits filed as inhibitors; 360,000 tested, 0.72% active; AID 1745845; also: nearly all actives have a fitted effect of over 55% in size
#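 ATXN2-luciferase reporter cells (luciferase flanked by upstream and downstream ATXN2 gene portions) were treated 24 h at 37 °C with compounds at up to 57 uM. SteadyGlo luminescence gave expression; GF-AFC fluorescence gave viability.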
# Numbers stand for hits; i = inactive; ? = inconclusive; nt = not tested or not shown. Calls follow the shape of the dose curve; as a rule, active = well fitted curve in the direction sought with a large enough effect; inconclusive = small, poorly fitted or top-dose-only effect, or another doubt; inactive = no such curve, though single readings can be large; an effect the other way counts as inactive or inconclusive.
SMILES,TGFb SMAD3 inh,HT1080 IDH1KD tx,ATXN viability,HepG2 tox,HT1080-NT tox,ATXN2 expr inh
COc1ccc(CCNCC(O)COc2ccc(OC)cc2C(C)(C)C)cc1 (stereo not drawn),?,18µM,?,i,?,i
CC(=NNC(=S)N1CC2CCC(CC2)C1)c1cnccn1,3.2µM,?,?,i,?,?
CCN(CCNCC(O)COCc1ccc(Cl)cc1)c1cccc(C)c1 (stereo not drawn),?,?,i,i,16µM,i
CC(C)(C)c1ccc(C(=O)N2CCC(=O)N([C@H](COCc3ccccc3)Cc3ccccc3)CC2)cc1,nt,?,nt,nt,?,32µM
CCOc1cc(Br)c(C=O)cc1OCC,i,33µM,?,i,26µM,i
Cc1cc(O)c(Sc2ncn[nH]2)cc1NS(=O)(=O)c1ccc(Cl)cc1,i,i,i,i,i,i
Cc1cc(C(=O)N/N=C/c2cc([N+](=O)[O-])ccc2O)c2ccccc2n1,?,?,?,i,?,?
Oc1ccc(N2CCN(C(c3ccc(Cl)cc3)c3nnnn3Cc3ccc(F)cc3)CC2)cc1 (stereo not drawn),?,nt,nt,i,nt,nt
COc1ccc(CNCCC(c2ccc3c(c2)OCO3)c2ccccc2OC)cc1 (stereo not drawn),?,nt,nt,10µM,nt,?
COc1ccc(OCC(O)CN(CC(O)COc2ccc(OC)cc2)c2cccc(O)c2)cc1 (stereo not drawn),i,?,i,10µM,?,i
Cc1nc2cc(C(F)(F)F)ccc2n1CCNc1nc(-c2ccc([N+](=O)[O-])c(Cl)c2)cs1,16µM,?,?,i,?,?
CN(C)C(=O)c1ccc(/C=C/c2ccnc3ccccc23)cc1,?,nt,nt,i,nt,nt
COc1ccccc1NC(=S)N1CC(C)(C)C1=O,i,i,i,5µM,i,i
COc1ccc(-c2ccc(C(=O)N(C)Cc3csc(C)n3)c(N3CCC(N4CCc5ccccc5C4)CC3)n2)cc1,nt,nt,i,nt,nt,nt
O=C(CC1C[C@H](C(=O)N2CCOCC2)[C@@]2(CCC3CCCC3)c3[nH]c4ccccc4c3CCN2C1=O)NCc1cccc(C(F)(F)F)c1 (stereo partly drawn),i,i,i,i,i,i
O=C1c2ccccc2C(=O)c2c(/C=C/N3CCCCC3)ccnc21,?,23.1µM,?,3.55µM,i,?
COc1ccc2sc(N(CCCN(C)C)C(=O)c3ccc(S(=O)(=O)N4CCc5ccccc5C4)cc3)nc2c1,16µM,?,?,i,?,?
CC(C)(C)NC(=O)CON=C1c2ccccc2-c2ccccc21,?,i,?,i,i,i
CCN1CCN(CCNC(=O)c2ccc(/C=C3/Sc4ccccc4N(Cc4cccc(Cl)c4)C3=O)cc2)CC1,?,?,28µM,22µM,15µM,25µM
O=C1CCN(C(=O)c2cccs2)c2ccccc21,i,i,?,i,i,i
CCOc1ccc(C(=O)Nc2cccc(NC(=O)c3ccc(Cl)cc3Cl)c2)cc1,11µM,nt,nt,i,nt,nt
CC(=O)Nc1cccc(NC(=O)CN2C(=O)CCSc3ccccc32)c1,i,nt,i,i,nt,i
CC(/C=N/NC(=O)c1nnn(-c2nonc2N)c1C(C)C)=C\c1ccccc1,15.8µM,i,?,i,i,nt
Cc1cccc(C(=O)Oc2csc(=S)n2C(=O)c2cccc(C)c2)c1,i,4.6µM,i,i,7.3µM,i
CCCN1CCC(=O)N(C(CSc2ccc(Br)cc2)c2ccccc2)CC1 (stereo not drawn),i,nt,nt,i,nt,nt
SMILES,TGFb SMAD3 inh,HT1080 IDH1KD tx,ATXN viability,HepG2 tox,HT1080-NT tox,ATXN2 expr inh
OC1(c2cccnc2)CCN(Cc2ccc3c(c2)CN(Cc2ccc4nsnc4c2)CCO3)CC1,nt,nt,i,nt,nt,nt
CCOC(=O)C1=C(C)N=C2SC(C)C(=O)N2C1c1ccc(C(=O)OC)cc1 (stereo not drawn),i,i,i,i,i,i
C=CCc1ccccc1OCc1nc2ccc(C)cc2[nH]1,?,nt,?,i,nt,?
O=C1NC[C@@H](CCCCN2C[C@H](Cc3ccccc3)N(CC3CCCCC3)C(=O)C2=O)N(CCc2ccc(O)cc2)C1=O,nt,i,i,nt,i,i
COc1ccc(C)cc1-n1c(-c2ccc(Cl)cc2)cc2c1CC(C)(C)CC2=O,i,nt,i,i,nt,i
COc1cccc(NC(=O)COc2cccc(-n3cnnn3)c2)c1,i,i,i,i,i,i

# Screening results deposited in PubChem BioAssay by National Center for Advancing Translational Sciences (NCATS).
